According to PubChem BioAssay AID1159580 (chemical genetic matrix, 2015):
Values joined by “and” are separate entries in the source; they are usually repeats but may differ in a detail not shown here. Identical values can stand only once. About 2,000 (36%) of roughly 5,500 compounds were called active. Not shown: some 18% with an inconclusive outcome. Cut-off read from the data, not from the text of the source: active = normalized growth mostly below about 0.91 (no sharp cut-off); inconclusive = no clear call, values can overlap the other calls; inactive = mostly above about 0.92. The list shows a part of the results.

Assay: chemical genetic growth profiling, strain panel (AID 1159580);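 note: tested at 20 µM; growth read once vehicle control cultures reached saturation at 30 °C; 1 = growth at the plate median or of vehicle wells; lower values mean less growth of the strain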
Settings: S. cerevisiae deletion strains, growth OD

Measured: normalized growth

Nc1ccc(S(=O)(=O)Nc2ccnn2-c2ccccc2)cc1
inactive: locus YAL013W, strain DEP1, active compounds read low 1.04 | locus YAL021C, strain ccr4, active compounds read low 0.986 | locus YAL026C, strain drs2, active compounds read low 0.977 | locus YAL030W, strain snc1, active compounds read low 1.01 | locus YAL040C, strain CLN3, active compounds read low 1.02 | locus YBL061C, strain skt5, active compounds read low 1.01 | locus YBR009C, strain hhf1, active compounds read low 1.01 | locus YBR021W, strain FUR4, active compounds read low 0.994 | locus YBR023C, strain chs3, active compounds read low 0.999 | locus YBR171W, strain sec66, active compounds read low 0.993 | locus YBR229C, strain ROT2, active compounds read low 1.01 | locus YBR231C, strain swc5, active compounds read low 1.01 | locus YBR279W, strain paf1, active compounds read low 0.996 | locus YCL011C, strain gbp2, active compounds read low 0.982 | locus YCL016C, strain dcc1, active compounds read low 0.999 | locus YCL029C, strain bik1, active compounds read low 0.995 | locus YCL061C, strain MRC1 (second series), active compounds read low 1.02 | locus YCL061C, strain MRC1, active compounds read low 0.997 | locus YCL069W, strain vba3, active compounds read low 0.991 | locus YCR088W, strain abp1, active compounds read low 0.982 | locus YDL005C, strain med2, active compounds read low 0.98 | locus YDL035C, strain GPR1, active compounds read low 0.999 | locus YDL040C, strain nat1, active compounds read low 0.993 | locus YDL074C, strain BRE1, active compounds read low 1.02 | locus YDL101C, strain DUN1, active compounds read low 1.02 | locus YDL134C, strain PPH21, active compounds read low 0.995 | locus YDL185W, strain tfp1, active compounds read low 1 | locus YDL192W, strain arf1, active compounds read low 0.995 | locus YDR001C, strain nth1, active compounds read low 0.994 | locus YDR069C, strain doa4, active compounds read low 0.999 | locus YDR101C, strain arx1, active compounds read low 1.01 | locus YDR137W, strain rgp1, active compounds read low 0.938 | locus YDR150W, strain NUM1, active compounds read low 1.02 and 1.01 | locus YDR159W, strain sac3, active compounds read low 1.02 | locus YDR162C, strain NBP2, active compounds read low 0.999 | locus YDR195W, strain ref2 0.961 | locus YDR297W, strain sur2, active compounds read low 0.998 | locus YDR318W, strain mcm21, active compounds read low 0.99 | locus YDR334W, strain swr1, active compounds read low 0.95 | locus YDR335W, strain msn5, active compounds read low 0.998 | locus YDR363W, strain ESC2, active compounds read low 1.01 | locus YDR388W, active compounds read low 1 | locus YDR392W, strain spt3, active compounds read low 0.96 | locus YDR502C, strain sam2, active compounds read low 1.03 | locus YEL003W, strain gim4, active compounds read low 0.986 | locus YEL037C, strain rad23, active compounds read low 0.991 | locus YEL061C, strain CIN8 (second series), active compounds read low 0.992 | locus YEL061C, strain CIN8, active compounds read low 1.01 | locus YER002W, strain NOP16, active compounds read low 1.01 | locus YER015W, strain faa2, active compounds read low 0.997 | locus YER016W, strain bim1, active compounds read low 1.01 | locus YER110C, active compounds read low 0.993 | locus YER111C, strain swi4, active compounds read low 1.01 | locus YER155C, strain BEM2 (second series), active compounds read low 1 | locus YER155C, strain BEM2, active compounds read low 1.01 | locus YER167W, strain BCK2, active compounds read low 1 | locus YFR010W, strain ubp6, active compounds read low 0.986 | locus YGL078C, strain dbp3, active compounds read low 0.999 | locus YGL086W, strain mad1, active compounds read low 1 | locus YGL167C, strain pmr1, active compounds read low 1 | locus YGL173C, strain kem1, active compounds read low 0.986 | locus YGL227W, strain vid30, active compounds read low 0.998 | locus YGL240W, strain doc1, active compounds read low 1.02 | locus YGL248W, strain PDE1, active compounds read low 1.01 | locus YGL253W, strain hxk2, active compounds read low 0.988 | locus YGR135W, strain pre9, active compounds read low 0.994 | locus YGR229C, strain SMI1, active compounds read low 1.03 | locus YGR252W, strain gcn5, active compounds read low 0.958 | locus YHR013C, strain ard1, active compounds read low 1.04 | locus YHR027C, strain rpn1, active compounds read low 0.987 | locus YHR030C, strain SLT2, active compounds read low 1.01 and 0.958 | locus YHR079C, strain IRE1 (second series), active compounds read low 0.994 | locus YHR079C, strain IRE1, active compounds read low 0.967 | locus YHR094C, strain hxt1, active compounds read low 0.988 | locus YHR129C, strain ARP1, active compounds read low 1.01 | locus YHR142W, strain chs7, active compounds read low 0.965 | locus YHR200W, strain rpn10, active compounds read low 0.991 | locus YIL066C, strain RNR3, active compounds read low 1.02 | locus YIL073C, strain SPO22, active compounds read low 0.972 | locus YIL125W, strain kgd1, active compounds read low 1 | locus YIR030C, strain dcg1, active compounds read low 0.993 | locus YJL092W, strain hpr5, active compounds read low 0.984 | locus YJL095W, strain BCK1 (second series), active compounds read low 0.996 | locus YJL095W, strain BCK1, active compounds read low 1.05 and 0.981 | locus YJL115W, strain asf1, active compounds read low 0.965 | locus YJL129C, strain trk1, active compounds read low 0.991 | locus YJL134W, strain LCB3, active compounds read low 1 | locus YJL154C, strain vps35, active compounds read low 0.979 | locus YJL164C, strain tpk1, active compounds read low 0.994 | locus YJL166W, strain qcr8, active compounds read low 1.01 | locus YJL168C, strain set2, active compounds read low 0.996 | locus YJL187C, strain SWE1 (second series), active compounds read low 1.02 | locus YJL187C, strain SWE1, active compounds read low 1 | locus YJR043C, strain POL32, active compounds read low 1 | locus YJR066W, strain TOR1, active compounds read low 0.888
